SW480 rereplic – induces DNA re-replication in SW480 colon adenocarcinoma cells | hit rate 1.8% among 340,000 | SW480 DNA re-replication, Hoechst DNA content imaging, 48 h | AID 624297 | Potency, µM (doses to about 46.1 µM), for inactives: at the top dose re-replication activation, actives largely listed as activators; further: potency means the concentration at half of the fitted maximal effect; % of control where 0% means no effect; nearly all actives have a fitted effect of over 55% in size
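Hoechst fluorescence of nuclei (405 nm excitation, 500-530 nm emission) measured by plate-scanning imager after 48 hr compound exposure at 37 C; re-replication scored as increased number of nuclei with elevated intensity.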
IL-1B inflam inh – inflammasome signaling inhibition, IL-1 beta readout | THP-1 LPS/ATP IL-1B secretion, AlphaLISA, 16 h; active compounds read low | activity change, % at 57.5 µM | hit rate 4.7% among 360,000 | AID 743279; in the data active means activity change below about -50%; inconclusive means mostly about -30% to -49%; further: on the % scale 0 is the no-effect control and ±100 the full control effect
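THP-1 cells pretreated 1 hr with compounds (up to 57.5 uM final), then stimulated with LPS (250 ng/mL final) plus ATP (1.25 mM final); secreted IL-1B measured by AlphaLISA after 16 hr, decreased signal indicating inhibition.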
MCF10A rereplic – inducers of DNA re-replication in MCF 10A breast cells. MCF 10A DNA re-replication, Hoechst nuclear intensity, 48 h. Potency, µM (titrated, usually from 46.1 µM), for inactives: at the top dose activity, positive = re-replication, usual class: activators. hit rate 2.9% among 350,000. AID 624296; further: potency means the concentration at half of the fitted maximal effect; % of control where 0% means no effect; nearly all actives have a fitted effect of over 50% in size
VP16 counter – inhibits Gal4-VP16 luciferase reporter, ROR gamma counter-screen; Drosophila S2 Gal4-VP16 UAS-luciferase, luminescence, 20 h; Potency, µM (titrated, usually from 53.6 µM), for inactives: at the highest dose activity, negative = inhibition, actives largely listed as inhibitors; hit rate 3.5% among 310,000;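 further: Gal4-VP16 expression switched on by copper sulfate through the metallothionein promoter; potency means the concentration at half of the fitted maximal effect; on the % scale 0 is the no-effect control and ±100 the full control effect; nearly all actives have a fitted effect of over 50% in size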
RORg inh – blocks mouse ROR gamma transcriptional activity | P51450 | Drosophila S2 Gal4-RORgamma UAS-luciferase reporter, 20 h | Potency, µM (top dose mostly 53.6 µM), inactives show at the highest dose activity change, negative = inhibition, actives largely listed as inhibitors | hit rate 5.4% among 310,000 | AID 2551; further: potency means the concentration at half of the fitted maximal effect; on the % scale 0 is the no-effect control and ±100 the full control effect; nearly all actives have a fitted effect of over 60% in size
Target sequence (P51450 whole entry, looked up, the tested form may be a part): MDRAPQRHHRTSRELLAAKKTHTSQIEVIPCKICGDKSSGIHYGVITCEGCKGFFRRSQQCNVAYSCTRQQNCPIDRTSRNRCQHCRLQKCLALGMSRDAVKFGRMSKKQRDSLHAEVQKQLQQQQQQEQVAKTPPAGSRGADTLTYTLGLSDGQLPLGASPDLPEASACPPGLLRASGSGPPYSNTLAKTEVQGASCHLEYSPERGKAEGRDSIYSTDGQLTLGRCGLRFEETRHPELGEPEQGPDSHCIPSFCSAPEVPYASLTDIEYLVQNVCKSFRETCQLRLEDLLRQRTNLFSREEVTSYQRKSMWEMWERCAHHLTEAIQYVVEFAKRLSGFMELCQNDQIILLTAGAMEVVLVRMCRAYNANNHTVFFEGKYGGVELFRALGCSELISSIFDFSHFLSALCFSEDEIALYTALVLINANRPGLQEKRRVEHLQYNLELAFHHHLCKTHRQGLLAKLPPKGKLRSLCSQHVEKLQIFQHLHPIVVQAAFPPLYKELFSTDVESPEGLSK
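Compounds are pin-transferred onto Drosophila Schneider cells expressing a copper-inducible Gal4–ROR gamma transactivation domain fusion. After 1 hr, copper sulfate is added to 700 uM final; luciferase is read 20 hr later.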
An asterisk follows results filed as active; ? = inconclusive; · = not tested or not shown; [ ] = remark or other dose. Most compounds without a hit are left out; they make up all but 11% or so of the library. Unless noted, the call rests on the fitted dose curve; in most records, active means well fitted curve in the direction sought with a large enough effect; inconclusive means small, poorly fitted or top-dose-only effect, or another doubt; inactive means no such curve, though single readings can be large; an effect the other way counts as inactive or inconclusive.

SMILES	SW480 rereplic	IL-1B inflam inh	MCF10A rereplic	VP16 counter	RORg inh
CC12CCC=CC1C(c1ccc(F)c(Br)c1)N(Cc1ccccc1)C2=O (configuration not stated)	·	·	·	28%	15%
CC(C)(C)NNC(=S)Nc1cccc(C(F)(F)F)c1	9%	?	27%	3.2µM*	1µM*
Cc1cc(NCc2ccccn2)n2nc(C)c(-c3ccc(Cl)cc3)c2n1	3%	?	?	0.71µM*	0.063µM*
CCOc1ccccc1NC(=O)c1cccc2ccccc12	?	-14	?	7%	-25%[1.91 µM]
CCc1ccccc1Nc1nc2ccccc2n1C	1%	-20	-22%	?	10µM*
COc1ccc(NC(=S)NCCSc2ccc(Cl)cc2)c(OC)c1	13%	-27	?	0%[0.365 µM]	1.1µM*
O=c1c(Cl)c(Cl)cnn1Cc1nnc(-c2ccccc2Br)o1	4.6µM*	-96*	3.3µM*	?	?
COc1ccc(-c2csc(N3C(=N)SCC3=O)n2)cc1	2%	14	-1%	?	4µM*
CC1CCN(CCOc2cccc(Br)c2)CC1	1%	-6	11%	2%	0%
Cc1ccc(S(=O)(=O)N2CCC(=O)N(C(COCc3ccc(Cl)c(Cl)c3)Cc3ccccc3)CC2)cc1 (configuration not stated)	-36%	48	23µM*	-5%	9%
CCOC(=O)Nc1ccc2c(c1)C(=NNC(N)=S)c1ccccc1-2	?	-96*	?	·	·
NCCCC[C@H]1CN=C(N)N1CC1CCCCC1	1%	-1	-40%	·	·
CC1(C)Cc2c(sc(NC(=O)C(=O)NCC3CCCO3)c2C(N)=O)CO1 (configuration not stated)	-3%	2	3%	0%	-7%
CC(CCc1ccccn1)C(=O)C(C)CCc1ccccn1 (configuration not stated)	-3%	0	3%	·	·
CCC(C)c1ccc(C(C)NC(=S)NCc2ccc(F)cc2)cc1 (configuration not stated)	?	-80*	?	5µM*	2.8µM*
CCCn1c(=S)[nH]c2ccccc2c1=O	4%	-17	9%	7.9µM*	2.8µM*
Cc1cn(C2CC(O)C(CO)O2)c(=O)n(Cc2ccccc2)c1=O (configuration not stated)	-6%	47	-5%	·	·
COc1cc(/C=C2\NC(=S)N(C)C2=O)ccc1OCc1ccccc1F	?	0	?	?	11µM*
COCCCNC(=O)C[C@@H]1C[C@@]2(C(=O)OC)CCCCC=C2N(CCc2ccc(OC)c(OC)c2)C1=O	·	24	·	·	·
COc1ccccc1C=Cc1ccnc2ccccc12	2%	-93*	?	·	·
COc1nc(Nc2cccc([N+](=O)[O-])c2)nc(OC)n1	-13%	-8	-7%	6%	8%
COCCOC(=O)c1ccc(NC(=O)COc2ccc([N+](=O)[O-])cc2)cc1	5%	9	-5%[9.22 µM]	-2%	11%
Cc1nn(Cc2ccc(Cl)cc2)c(C)c1NC(=O)Cn1nc([N+](=O)[O-])c(Cl)c1C	7%	53	?	1%	20%
CC1S/C(=N/N=C2CCCCC2)NC1=O (configuration not stated)	-3%	18	-5%	?	10µM*
CCn1c2ccccc2c2cc(NS(=O)(=O)c3ccc(C)cc3)ccc21	?	0	18µM*	-7%	9%
SMILES	SW480 rereplic	IL-1B inflam inh	MCF10A rereplic	VP16 counter	RORg inh
O=C(NC(=S)Nc1ccccc1N1CCCCC1)c1cccs1	?	11	?	?	1.6µM*
CCOC(=O)c1csc(N/N=C2\CCCc3ccccc32)n1	19%	15	?	-27%	?
Cc1cc2nc(/C=C/c3cccnc3)[nH]c2cc1C	?	6	?	-4%	?
COc1ccc(Cl)cc1NC(=S)NCCSc1ccc(C)cc1	-5%	-15	23µM*	5µM*	6.3µM*
COc1ccccc1NC(=O)C(=O)/C=C(\O)c1ccccc1	-5%	·	-17%	?	?
CCSC1(SCC)N=C(N)C2(C#N)C(c3ccc(OC)c(OC)c3OC)C12C#N (configuration not stated)	?	-115*	9.2µM*	2.5µM*	11µM*
Cc1ccccc1C(=O)NC(=S)NCC(=O)c1ccccc1	-3%	20	?	?	11µM*
CCn1ccnc1CN1CCCC(CO)(Cc2cccc(OC)c2)C1 (configuration not stated)	-2%	13	4%	10%	-30%
CC1CC(=O)c2c(cc3c(-c4c(O)cc(O)c5c(O)c6c(cc45)OC(C)CC6=O)c(O)cc(O)c3c2O)O1 (configuration not stated)	6.5µM*	3	?	13µM*	5µM*
CC(=O)Nc1ccc(Br)c2ccccc12	-13%	7	4%	7%	-2%
Cc1nnc(N/N=C/c2ccccc2F)n1N	-10%	0	8%	?	-36%
CC1(C)CC(/C=C/c2ccccc2)=Nc2ccccc2N1	?	-62*	?	-15%	-37%
CC[N+](CC)(CC)CC[C@](O)(c1ccccc1)C1CCCCC1	-1%[20.6 µM]	·	-2%[20.6 µM]	5%[17 µM]	-1%[2.98 µM]
CNc1cc(C)c(C#N)c2nc3ccccc3n12	?	-10	27%	-8%	17%
CCNC(=O)c1c(NC(=O)c2cc(-c3cc(C)cc(C)c3O)n[nH]2)sc2c1CCCC2	-4%	-1	6.5µM*	·	·
S=c1[nH]nc(Cc2ccc(Br)cc2)n1/N=C/c1ccc(Cl)cc1	-1%	-63*	?	1%	-37%
CN1CCN(c2ccc(Cl)cc2NC(=O)/C=C/c2cccc(F)c2)CC1	?	-66*	11%	-8%	-14%
Nc1ccn([C@@H]2O[C@H](C(=O)N3CCSC3)[C@@H](O)[C@H]2O)c(=O)n1	·	19	·	·	·
CCOC(=O)c1[nH]c(C)c(C(=O)Nc2ccc(C)cc2C)c1C	10µM*	-8	13µM*	-17%	?
Cc1cc(/C=C2/C(=O)NN(c3ccccc3)C2=O)c(C)n1-c1ccc(O)cc1	1%	-29	?	4µM*	14µM*
COc1ccc(C[C@@H](NS(=O)(=O)c2ccc(C(=O)O)cc2)C(=O)O)cc1	·	·	·	-16%	-18%
CCOc1cc2c3c(c1)C1(Nc4ccccc4S1)C(=O)N3C(C)(C)CC2C (configuration not stated)	?	15	21µM*	0%	25%
COc1ccc(C(=O)COC(=O)CCNS(=O)(=O)c2ccccc2)c(OC)c1	-2%	18	-3%	·	·
Fc1ccccc1COc1ccccc1/C=N/Nc1nc(N2CCCC2)nc(N2CCCC2)n1	-10%	4	-3%	13µM*	6.3µM*
CC[C@H](C)[C@H](NC(=O)[C@H](CC(C)C)NC(=O)[C@H](CO)NC(=O)[C@H](CCC(=O)O)NC(=O)[C@H](CC(C)C)NC(=O)[C@H](Cc1ccc(O)cc1)NC(=O)[C@H](CCCCN)NC(=O)[C@H](CCCCN)NC(=O)[C@H](C)NC(=O)[C@H](CO)NC(=O)[C@H](CC(C)C)NC(=O)[C@H](CCC(N)=O)NC(=O)CNC(=O)[C@H](CC(C)C)NC(=O)[C@H](CC(C)C)NC(=O)[C@H](CCCNC(=N)N)NC(=O)[C@H](CO)NC(=O)[C@H](Cc1ccccc1)NC(=O)[C@H](CC(=O)O)NC(=O)[C@H](CO)NC(=O)[C@@H](NC(=O)[C@H](Cc1ccccc1)NC(=O)[C@@H](NC(=O)CNC(=O)[C@H](CC(=O)O)NC(=O)[C@H](C)NC(=O)[C@@H](N)Cc1cnc[nH]1)C(C)C)[C@@H](C)O)C(N)=O	·	·	·	5%	19%
